For the test, the system named is PLK1.
`O=C(NCCNc1ccnc(Nc2ccc(F)cc2)n1)Nc1ccccc1F` [GSK1379880] yielded a Kd greater than 10 µM.

As for `C[C@@H](Oc1cc(-n2cnc3ccc(NC(=O)NC(C)(C)C)cc32)sc1C(N)=O)c1ccccc1Cl` [GSK346294], the affinity, expressed as Kd, was 0.0073 µM.

`COc1ccc(COc2cc(-n3cnc4ccccc43)sc2C(N)=O)cc1` [GSK1024304]: binding was put at a Kd of 0.037 µM.
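Also: kd values determined as follow-up on hits from a single-replicate KINOMEscan panel screen.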
